ELG1 genotox: induces genotoxicity in HEK293T cells with luciferase-tagged ELG1 | 330,000 compounds, 1.3% hits | HEK293T ELG1-luciferase reporter, luminescence, 16 h | Potency, µM (highest dose often 46 µM), without a hit: at the top dose activity change, positive = activation, hits mostly activators; also: % of control where 0% means no effect; nearly all actives have a fitted effect of over 60% in size
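16 hr compound incubation (37 °C, 5% CO2) of HEK293T cells carrying luciferase-tagged ELG1; luciferase then measured by ONE-Glo luminescence after 30 min at RT.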
Luc counter: blocks Kinase-Glo luciferase, a counter-screen artifact. Kinase-Glo luciferase, ATP luminescence, 8 min. Q27757. Potency, µM (doses to about 38.3 µM), for the others: at the top dose activity change, negative = inhibition, actives largely listed as inhibitors. 200,000 compounds, 0.28% hits. AID 1379; also: % is scaled to controls: 0 for no effect and ±100 for the full control effect; nearly all actives have a fitted effect of over 60% in size
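Luminescence was the read-out, taken after 8-minute incubation at ambient temperature. Luciferase turned over luciferin with 10 uM ATP in imidazole pH 7.2 buffer containing KCl, MgCl2, Tween 20 and BSA.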
SMN2 splice enh: increases expression of the SMN2 splice variant; 210,000 compounds, 2.8% hits; HEK293 SMN2-luciferase splicing reporter, luminescence, 30-36 h; Potency, µM (highest dose often 46.1 µM), inactives show at the top dose activity change, positive = activation, most hits filed as activators; AID 1458; also: % of control where 0% means no effect; nearly all actives have a fitted effect of over 55% in size
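HEK293 cells carry an SMN2 […]–luciferase reporter in which exon 7 inclusion puts luciferase in frame. Cells were plated 10-12 h before compound addition, then incubated 30-36 h at 37C. ONE-Glo luminescence was read; sodium butyrate at 4.5 mM final served as control.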
FLuc counter: counter-screen for miR-21 project: firefly luciferase inhibitors or activators | purified FLuc, Km substrates, luminescence inhibition | 360,000 compounds, 6.9% hits | P08659 | AID 588342 | Potency, µM (top dose mostly 57.5 µM), without a hit: at the top dose activity change, negative = inhibition, usual class: inhibitors;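 also: plate controls were vehicle for no effect and reference inhibitor for full effect; nearly all actives have a fitted effect of over 55% in size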
Target sequence (P08659 whole entry, looked up): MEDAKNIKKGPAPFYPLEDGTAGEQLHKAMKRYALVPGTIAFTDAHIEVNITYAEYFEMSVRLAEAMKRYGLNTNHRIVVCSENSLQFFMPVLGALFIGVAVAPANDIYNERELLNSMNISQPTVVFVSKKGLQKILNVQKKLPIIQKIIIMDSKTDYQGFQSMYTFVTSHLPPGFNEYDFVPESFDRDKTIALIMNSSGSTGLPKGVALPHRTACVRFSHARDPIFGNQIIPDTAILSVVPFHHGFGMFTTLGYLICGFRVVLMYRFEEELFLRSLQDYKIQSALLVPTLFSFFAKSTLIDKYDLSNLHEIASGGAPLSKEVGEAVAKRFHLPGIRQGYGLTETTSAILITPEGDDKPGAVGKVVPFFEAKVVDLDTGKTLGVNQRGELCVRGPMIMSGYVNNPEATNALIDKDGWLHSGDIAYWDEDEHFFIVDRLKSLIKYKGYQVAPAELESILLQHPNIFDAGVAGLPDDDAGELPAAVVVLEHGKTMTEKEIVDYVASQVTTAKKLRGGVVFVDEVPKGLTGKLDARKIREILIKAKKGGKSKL
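Biochemical qHTS of compounds, final roughly 60 µM downward over six points, against 10 nM purified firefly luciferase using Km concentrations of substrates (10 uM D-luciferin, 10 uM ATP) in Tris acetate pH 7.5 buffer; luminescence output.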
NPC1 promoter act: NPC1 promoter activation | Potency, µM (series often up to 9.22 µM), for the others: at the highest dose activation, hits mostly activators | Huh7 NPC1 promoter luciferase reporter, 24 h | 320,000 compounds, 2.4% hits; also: % of control where 0% means no effect; nearly all actives have a fitted effect of over 60% in size
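Quantitative HTS used a cell-based reporter: Huh7 cells stably bearing the NPC1 promoter upstream of luciferase were treated with compounds for 24 h, and promoter activation was read as luminescence.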
Rab9 promoter act: activators of Rab9 promoter. Huh7 Rab9 promoter-luciferase reporter, luminescence, 24 h. Potency, µM (series often up to 9.22 µM), for inactives: top-dose activation, negative = inhibition, most hits filed as activators. 320,000 compounds, 2.8% hits; also: % of control where 0% means no effect; nearly all actives have a fitted effect of over 60% in size
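Cell-based reporter: Huh7 stable for Rab9 promoter-driven luciferase, plated in reduced-serum medium with 10% FBS at 1500 cells/well, compound-treated 24 h at 37 °C, luminescence read after 10 min reagent.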
Starred values were filed as active, the others as inactive; ? = inconclusive; nt = no result shown; [ ] = dose if it differs, or a comment. Compounds with a hit are over-represented: about 7.4% of the library has one in this group of screens. Calls follow the shape of the dose curve; as a rule, active = well fitted curve in the direction sought with a large enough effect; inconclusive = small, poorly fitted or top-dose-only effect, or another doubt; inactive = no such curve, though single readings can be large; an effect the other way counts as inactive or inconclusive. Potency is read from the fitted curve at half-maximal effect.

SMILES	ELG1 genotox	Luc counter	SMN2 splice enh	FLuc counter	NPC1 promoter act	Rab9 promoter act
CC(=O)Oc1cccc(/C=C2\C=C(c3ccc(C)cc3)OC2=O)c1	-4%	0%	-3%	2.7µM*	-2%	-1%
O=C(Oc1ccccc1C(=O)Nc1ccccc1)c1ccc(Br)c([N+](=O)[O-])c1	13%	0%	-6%	15µM*	1%	15%
CC(C)C[C@@H](CC(=O)N[C@@H](CCC(=O)O)CC(=O)O)NC(=O)[C@@H]1CCCC[C@H]1NC(=O)C[C@H](CCCN)NC(=O)C[C@H](CO)NC(=O)[C@@H]1CCCC[C@H]1N	nt	1%	4%	nt	nt	nt
CC(=O)c1cccc(NC(=O)c2ccc(OC3CSC3)cc2)c1	-11%	-7%	-42%	?	22%	29%
COc1ccc(OCC(=O)Nc2nc3ccccc3[nH]2)cc1	21µM*	-6%	18%	4.8µM*	?	?
COc1ccc(C(=O)N=c2sc3ccccc3n2C)cc1OC	?	-3%	18µM*	11µM*	2.5µM*	2.2µM*
Cc1ccc(NC(=S)c2ccncc2)cc1	-1%[9.26 µM]	nt	nt	?	4%	-1%
Cc1cc(Cl)ccc1NC(=O)CN1C(=O)COc2ccc(S(=O)(=O)N3CCC(C)CC3)cc21	nt	nt	nt	-5%	nt	nt
Brc1ccc(C2=Nn3c(nnc3-c3n[nH]c4c3CCC4)SC2)cc1	?	1%	22µM*	3%[2.3 µM]	-27%	-11%
Cc1oc2ncn(CC(C)C)c(=O)c2c1C(=O)NCCCN(Cc1ccccc1)C(C)C	nt	nt	nt	-6%	nt	nt
Cc1ccc(C(=O)Nc2cnc3sc(C)nn3c2=O)cc1	?	-4%	13µM*	-6%[2.3 µM]	?	?
O=C(O)c1cc(-c2ccc(/C=N/N3C(=O)C4C5C=CC(CC5)C4C3=O)o2)ccc1Cl (configuration not stated)	3%	6%	nt	19µM*	1%	1%
CCOc1ccccc1NC(=O)c1ccc2c(c1)CCCN2S(C)(=O)=O	nt	nt	-12%	-18%	nt	nt
COc1ccccc1-n1cc(C(=O)NCC(=O)N2CCN(c3ccccc3)CC2)c2ccccc2c1=O	15%	-3%	?	0.76µM*	28%	?
O=C(COc1ccc2ccccc2c1)Nc1ccccc1C(=O)O	14%	nt	nt	17µM*	18%	25%
COc1ccc2c(c1OC)C(=O)OC2Nc1nc(-c2cc3ccccc3oc2=O)cs1 (configuration not stated)	?	?	2.2µM*	8.5µM*	0.89µM*	0.45µM*
Nc1nnc(-c2cccnc2)s1	5%	1%	?	1%	0%	2%
Cn1c(CN2CCCC2)nc2cc(NC(=O)Nc3ccccc3)ccc21	?	3%	?	0%[2.3 µM]	18%	27%
CCc1ccc(/C=C2\SC(=S)N(CCC(=O)NCCCN3CCOCC3)C2=O)cc1	9%	nt	nt	6.7µM*	15%	-14%
CCN1CCN(CC(=O)Nc2nc3ccc(C)cc3s2)CC1	0%	nt	nt	1%	3%	4%
Cc1cc(C)cc(NC(=O)Cn2c(=O)n(C(C)C)c(=O)c3oc4ccccc4c32)c1	nt	nt	nt	1%	nt	nt
CC(C)c1ccc(C2Sc3ccccc3NC3=C2C(=O)c2ccccc23)cc1 (configuration not stated)	nt	nt	-27%	6µM*	nt	nt
Cc1csc(NC(=O)C2=NN(c3ccccc3)C(=O)CC2)n1	0%	-1%	-5%	-2%	-2%	0%
COC1=C/C(=C/c2c(N)n3nc(-c4ccc(C)cc4)sc3nc2=O)C=CC1=O	?	-1%	?	15µM*	19%	28%
COc1ccc(C(=O)Nc2nc3n(n2)C(c2ccc(Cl)cc2)C=C(c2ccccc2)N3)cc1OC (configuration not stated)	nt	nt	-3%	?	nt	nt
SMILES	ELG1 genotox	Luc counter	SMN2 splice enh	FLuc counter	NPC1 promoter act	Rab9 promoter act
CC(=O)N1N=C(c2ccccc2)CC1c1ccc(F)cc1 (configuration not stated)	0%	nt	nt	2%	-4%	-2%
COc1ccc(-c2cc(C(=O)NCC3CCCO3)c3cc(C(C)C)ccc3n2)cc1 (configuration not stated)	-1%[9.26 µM]	nt	nt	?	-2%	-1%
COc1cc(Cl)c(C)cc1NC(=O)c1cc(CN2CCOCC2)on1	nt	nt	nt	-6%	nt	nt
O=C(C1CC1)N1CCc2cc(Br)cc(S(=O)(=O)N3CCN(c4cccc(C(F)(F)F)c4)CC3)c21	nt	nt	-8%	1%	nt	nt
Cc1ccc(NC(=O)c2ccc(OCC3CCCO3)cc2)cc1 (configuration not stated)	?	-1%	7.9µM*	6µM*	2.2µM*	2.5µM*
CCCCN1CCc2c([nH]c3ccc(C)cc23)C1=O	26%	-3%	?	2.4µM*	2.8µM*	3.5µM*
CCCNC(=O)c1oc2ccc3c(c2c1C)C=CC(C)(C)O3	?	nt	nt	11µM*	?	3.5µM*
COc1cccc(C(=O)CC2c3c(c(Br)c4c(c3OC)OCO4)CCN2C)c1 (configuration not stated)	nt	-1%	14%	nt	nt	nt
C/C(=N\NC(=O)c1ccc(F)cc1)c1ccc(N2CCOCC2)cc1	13%	5%	21%	?	-2%	11%
COc1ccc(-c2csc(-c3cccs3)n2)c(OC)c1	2.1µM*	-8%	11µM*	3.4µM*	?	1.3µM*
Cc1nc(NC(=O)c2ccccc2)sc1-c1csc(NCc2ccccc2)n1	-4%	-11%	1%	?	-3%	2%
C=C1C(=O)C=C2CN(C(=O)c3ccccc3)[C@@](Cc3ccc(OC)cc3)(C(=O)OC)[C@@H]12	nt	-5%	-97%	nt	nt	nt
COc1ccccc1Nc1nc(C)cs1	-2%	-3%	?	27µM*	-2%	7%
CCOC(=O)C1CCN(C(=O)CNC(=O)c2nn(-c3ccc(OC)cc3)c(=O)c3ccccc23)CC1	-3%	nt	nt	2.7µM*	24%	26%
CCOc1ccc(Cc2nccc3cc(OCC)c(OCC)cc23)cc1OCC	nt	-3%	-60%	nt	nt	nt
COc1ccc(/C=N/NC(=O)c2cccc(NC(=O)c3ccccc3Cl)c2)cc1	0%	nt	nt	5.4µM*	-19%	-2%
COC(=O)c1sc2cccc(F)c2c1S(=O)(=O)NCc1ccccc1Cl	nt	nt	nt	-3%	nt	nt
Cc1cc(C)n2c(Nc3ccc(Cl)cc3)c(-c3ccsc3)nc2n1	nt	nt	7%	-11%	nt	nt
O=C(O)[C@@H]1CCCN1Cc1cc2ccccc2c2ccccc12	nt	0%[7.66 µM]	-11%[9.22 µM]	nt	nt	nt
COc1ccc(C(=O)N2CCC3(CCN(Cc4nccs4)CC3)CC2)cc1	nt	-2%	-19%	nt	nt	nt
COc1ccc(Cl)cc1C(=O)Nc1ccc2oc(-c3ccc(C(C)(C)C)cc3)nc2c1	nt	nt	-5%	9.5µM*	nt	nt
COc1cc(C2C(=O)c3ccccc3C2=O)ccc1O	8%	nt	nt	24µM*	0%	0%
COc1cc(OC)c(NC(=O)CCn2cccn2)cc1Cl	nt	nt	nt	-3%	nt	nt

Source: PubChem (National Center for Advancing Translational Sciences (NCATS))
